Measured values reported in PubChem BioAssay (NCATS).
“And” between values parts separate entries of the source, which are not always exact repeats. Equal entries are not always repeated. Results filed as inconclusive are left out. A call without a number means that no potency is given here. Where a structure was tested more than once in an assay, its records may differ in their call. Values without a mark were called inactive. The source made the active and inactive calls. Calls follow the shape of the dose curve; as a rule, active = well fitted curve in the direction sought with a large enough effect; inconclusive = small, poorly fitted or top-dose-only effect, or another doubt; inactive = no such curve, though single readings can be large; an effect the other way counts as inactive or inconclusive.

Columns and labels:
[1] = system: HEK293; assay: Cytotoxic Profiling of Annotated Libraries Using Quantitative High-Throughput Screening (AID 1296008); conditions: Five cell lines viability, CellTiter-Glo ATP luminescence, 48-72 h; max response: active compounds read low; also: nearly all actives have a fitted effect of over 60% in size
Outline: (§1)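 Cells exposed to compounds for 48 or 72 hr at 37 degrees Celsius. Viability read as ATP-coupled luminescence with CellTiter-Glo after 10 min at room temperature.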

[2] = system: HaCat; assay: as above; conditions: Five cell lines viability, CellTiter-Glo ATP luminescence, 48-72 h; max response: active compounds read low
Outline: as §1

[3] = system: KB-3-1; assay: as above; conditions: Five cell lines viability, CellTiter-Glo ATP luminescence, 48-72 h; max response: active compounds read low
Outline: as §1

[4] = system: NIH3T3; assay: as above; conditions: Five cell lines viability, CellTiter-Glo ATP luminescence, 48-72 h; max response: active compounds read low
Outline: as §1

[5] = system: HACAT; assay: qHTS assay to identify novel small-molecules to repurpose for Merkel cell carcinoma treatment (AID 1296009); conditions: MCC and control cell lines, CellTiter-Glo viability, 72 h; series mostly up to 44.8 µM; also: nearly all actives have a fitted effect of over 60% in size
Outline: (§2)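 Dose-response viability screen; 72 hr exposure at 37 degree celsius; CellTiter-Glo added, 10 min room temperature, luminescence read; RLUs scaled between no-cell and DMSO wells.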

[6] = system: MCC-13; assay: as above; conditions: MCC and control cell lines, CellTiter-Glo viability, 72 h; series mostly up to 46 µM
Outline: as §2

[7] = system: MKL-1; assay: as above; conditions: MCC and control cell lines, CellTiter-Glo viability, 72 h; series mostly up to 46 µM
Outline: as §2

[8] = system: MKL-2; assay: as above; conditions: MCC and control cell lines, CellTiter-Glo viability, 72 h; series mostly up to 46 µM
Outline: as §2

[9] = system: NIH3T3; assay: as above; conditions: MCC and control cell lines, CellTiter-Glo viability, 72 h; at 44.8 µM (top of the series) unless noted
Outline: as §2

[10] = system: UISO; assay: as above; conditions: MCC and control cell lines, CellTiter-Glo viability, 72 h; series mostly up to 46 µM
Outline: as §2

[11] = system: WaGa; assay: as above; conditions: MCC and control cell lines, CellTiter-Glo viability, 72 h; series mostly up to 46 µM
Outline: as §2

[12] = system: CAOV3; assay: Primary qHTS to identify gynecologic anti-cancer compounds using libraries of approved drugs and bioactive compounds (AID 1345084); conditions: Gynecologic cancer cell panel viability, ATPlite luminescence, 48 h; series mostly up to 57.5 µM; also: nearly all actives have a fitted effect of over 55% in size
Outline: (§3)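 48 h compound exposure at 37 C, 5% CO2; five-point qHTS. ATPlite luminescence readout of cell ATP.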

[13] = system: CASKI; assay: as above; conditions: Gynecologic cancer cell panel viability, ATPlite luminescence, 48 h; series mostly up to 57.5 µM
Outline: as §3

[14] = system: Es-2; assay: as above; conditions: Gynecologic cancer cell panel viability, ATPlite luminescence, 48 h; series mostly up to 57.5 µM
Outline: as §3

[15] = system: Hek293T; assay: as above; conditions: Gynecologic cancer cell panel viability, ATPlite luminescence, 48 h, control line for the selectivity index; series mostly up to 57.5 µM
Outline: as §3

[16] = system: MCC-26; assay: qHTS assay to identify novel small-molecules to repurpose for Merkel cell carcinoma treatment (AID 1296009); conditions: MCC and control cell lines, CellTiter-Glo viability, 72 h; series mostly up to 46 µM; also: nearly all actives have a fitted effect of over 60% in size
Outline: as §2

[17] = system: C33A; assay: Primary qHTS to identify gynecologic anti-cancer compounds using libraries of approved drugs and bioactive compounds (AID 1345084); conditions: Gynecologic cancer cell panel viability, ATPlite luminescence, 48 h; series mostly up to 57.5 µM; also: nearly all actives have a fitted effect of over 55% in size
Outline: as §3

[18] = system: HeLa; assay: as above; conditions: Gynecologic cancer cell panel viability, ATPlite luminescence, 48 h; series mostly up to 57.5 µM
Outline: as §3

[19] = system: JEG-3; assay: as above; conditions: Gynecologic cancer cell panel viability, ATPlite luminescence, 48 h; series mostly up to 57.5 µM
Outline: as §3

[20] = system: HEK293T; assay: qHTS assay to identify novel small-molecules to repurpose for Merkel cell carcinoma treatment (AID 1296009); conditions: MCC and control cell lines, CellTiter-Glo viability, 72 h; at 44.8 µM (top of the series) unless noted; also: nearly all actives have a fitted effect of over 60% in size
Outline: as §2
Potency is read from the fitted curve at half-maximal effect.

Nc1nc(NCCNc2ncc(-n3ccnc3)c(-c3ccc(Cl)cc3Cl)n2)ccc1[N+](=O)[O-]
max response [1]: 4.96% | outcome [2]: inactive | Potency [3]: 20.6 µM (active) | outcome [3]: inactive | max response [4]: 4.08% | outcome [4]: inactive | Potency [5]: inactive | Potency [6]: inactive | Potency [7]: inactive | Potency [8]: inactive | outcome [9]: inactive | Potency [10]: inactive | Potency [11]: inactive | Potency [12]: inactive | Potency [13]: inactive | Potency [14]: inactive | Potency [15]: inactive

OCc1ccc(-c2ccc(-c3ccc(CO)s3)o2)s1
Potency [1]: 0.142 µM (active) | max response [2]: 4.62% | outcome [2]: inactive | Potency [3]: 2.82 µM (active) | max response [3]: -70.8% | max response [4]: -23.8% | Potency [5]: inactive | Potency [16]: inactive | Potency [17]: inactive | Potency [12]: 0.199 µM (active) | Potency [18]: inactive | Potency [15]: 1.41 µM (active) | Potency [19]: inactive

Cc1c(C)n(Cc2ccc(-c3ccccc3C(=O)O)cc2)c2ccc(C(=O)N[C@@H](C)c3ccc([N+](=O)[O-])cc3)cc12
max response [1]: -2.51% | outcome [1]: inactive | max response [2]: -4.97% | outcome [2]: inactive | max response [3]: 0.427% and 0.798% | max response [4]: -3.87% and -3.64% | Potency [5]: inactive | outcome [20]: inactive | Potency [6]: inactive | Potency [7]: 0.372 µM (active) | Potency [8]: 0.332 µM (active) | Potency [11]: 0.469 µM (active) | Potency [17]: inactive | Potency [12]: inactive | Potency [13]: inactive | Potency [14]: inactive | Potency [18]: inactive | Potency [15]: inactive | Potency [19]: inactive

Cc1cc(Nc2ncnc3ccc(-c4ccc(CNCCS(C)(=O)=O)o4)cc23)ccc1Oc1ccn2ncnc2c1
Potency [1]: 4.18 µM (active) | max response [1]: -117% | max response [2]: -107% | Potency [3]: 11.8 µM (active) | max response [3]: -26.8% | max response [4]: -81.1% | Potency [6]: inactive | Potency [16]: inactive | Potency [7]: 14.8 µM (active) | Potency [8]: 18.7 µM (active) | Potency [10]: 14.8 µM (active) | Potency [11]: 5.26 µM (active) | Potency [17]: inactive | Potency [12]: inactive | Potency [13]: inactive | Potency [14]: inactive | Potency [18]: inactive | Potency [15]: inactive | Potency [19]: inactive

CS(=O)(=O)c1ccc(-c2cnc(N)c(C(=O)Nc3ccccc3)n2)cc1
Potency [1]: 11.6 µM (active) | max response [2]: -14.1% | outcome [2]: inactive | outcome [3]: inactive | Potency [4]: 14.8 µM (active) and 5.17 µM (active) | Potency [5]: inactive | Potency [6]: inactive | Potency [16]: inactive | Potency [7]: inactive | Potency [10]: inactive | Potency [11]: inactive | Potency [17]: inactive | Potency [13]: inactive | Potency [18]: inactive | Potency [15]: inactive | Potency [19]: inactive

Clc1cccc(-c2nnnn2Cc2cccnc2)c1Cl
Potency [1]: 26.4 µM (active) | max response [1]: -0.348% | max response [2]: 3% and -9.84% | outcome [3]: inactive | max response [4]: -9.84% and -14.4% | Potency [6]: inactive | Potency [16]: inactive | Potency [7]: inactive | Potency [8]: inactive | Potency [10]: inactive | Potency [11]: inactive | Potency [17]: inactive | Potency [13]: inactive | Potency [14]: inactive | Potency [18]: inactive | Potency [15]: inactive | Potency [19]: inactive

c1ccc2c(CCNc3ccc(Nc4ccncc4)cc3)c[nH]c2c1
Potency [1]: 1.05 µM (active) and 2.31 µM (active) | Potency [2]: 11.8 µM (active) | max response [2]: 2.65% | Potency [3]: 23.5 µM (active) | Potency [4]: 16.6 µM (active) and 11.6 µM (active) | Potency [6]: 20.9 µM (active) | Potency [7]: 9.35 µM (active) | Potency [8]: 5.9 µM (active) | Potency [10]: 13.2 µM (active) | Potency [11]: 7.43 µM (active) | Potency [18]: inactive | Potency [19]: inactive

Cc1coc2c1C(=O)C(=O)c1c-2ccc2c1CCCC2(C)C
Potency [1]: 9.2 µM (active) | max response [2]: -3.22% | outcome [2]: inactive | Potency [3]: 16.4 µM (active) | max response [3]: -4.98% | max response [4]: -27% | outcome [4]: inactive | Potency [5]: inactive | Potency [6]: inactive | Potency [7]: inactive | Potency [8]: inactive | outcome [9]: inactive | Potency [10]: inactive | Potency [11]: inactive | Potency [17]: inactive | Potency [12]: inactive | Potency [13]: inactive | Potency [14]: inactive | Potency [15]: inactive

O=C1CCC[C@@H]2[C@H]3CCC[N+]4([O-])CCC[C@@H](CN12)[C@@H]34 (stereo partly specified)
max response [1]: 0.171% | max response [2]: 2.01% | outcome [2]: inactive | max response [3]: -0.364% and 8.14% | max response [4]: -2.91% | outcome [4]: inactive | Potency [5]: inactive | Potency [6]: inactive | Potency [16]: inactive | Potency [7]: inactive | Potency [8]: inactive | outcome [9]: inactive | Potency [10]: inactive | Potency [11]: inactive | Potency [17]: inactive | Potency [13]: inactive | Potency [14]: inactive | Potency [18]: inactive | Potency [15]: inactive | Potency [19]: inactive

Cn1cc(-c2ccncc2)c(-c2ccc(OCc3ccc4ccccc4n3)cc2)n1
Potency [1]: 3.72 µM (active) and 20.6 µM (active) | max response [2]: -14.9% | outcome [2]: inactive | max response [4]: -27.9% and -28% | Potency [5]: inactive | Potency [6]: inactive | Potency [16]: inactive | Potency [12]: inactive | Potency [13]: inactive | Potency [14]: inactive | Potency [18]: inactive | Potency [15]: inactive

C[C@]12CC[C@H](O)CC1=CCC1C2CC[C@]2(C)C(n3cnc4ccccc43)=CCC12 (stereo partly specified)
Potency [1]: 14.6 µM (active) | max response [1]: -24.7% | max response [2]: 2.2% | max response [3]: 0.714% | max response [4]: 3.78% and -16% | Potency [6]: inactive | Potency [16]: inactive | Potency [7]: inactive | Potency [10]: inactive | Potency [11]: inactive | Potency [17]: inactive | Potency [12]: inactive | Potency [13]: inactive | Potency [14]: inactive | Potency [18]: inactive | Potency [15]: inactive | Potency [19]: inactive
